KKLEB tox: reduces viability of KKLEB cystic fibrosis airway cells | KKLEB CF airway cells viability, ATPlite luminescence, overnight; hits give low values; cells stimulated with P. aeruginosa culture filtrate | activity change (cytotoxicity), % at 5 µM | 360,000 compounds, 0.36% hits;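 active = corrected activity change at or below -50% at 5 µM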
TRPM1 prom inh: reduces MITF-dependent TRPM1 promoter luciferase signal; 330,000 compounds, 0.83% hits; SK-MEL-5 TRPM1 promoter luciferase, 24 h; inhibition, % at 12.5 µM;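 active = mean inhibition across replicates of 60% or more, whatever share of single replicates reaches that level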
CF NFkB inh: inhibitors of cystic fibrosis induced NF-kB. 360,000 compounds, 0.86% hits. KKLEB NF-kB-GFP reporter, PAF-induced, GFP fluorescence overnight. inhibition, % at 5 µM. AID 588850;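 active = at least 50% inhibition at 5 µM, scaled per plate between neutral and stimulator controls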;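 also: PAF is a Pseudomonas aeruginosa culture filtrate used as stimulus; plate controls were PAF-stimulated DMSO wells for no effect and unstimulated DMSO wells for full effect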
LMP1 NFkB inh: inhibitors of Epstein-Barr LMP1-induced NF-kappaB reporter | 350,000 compounds, 0.69% hits | inhibition, % at 12.5 µM | LMP1-induced NF-kappaB luciferase reporter cells, luminescence | AID 504558; in the data active = inhibition above about 41%;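 also: 0% = neutral control wells and 100% = reference inhibitor control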
Peg3 prom inh: Peg3 promoter activity inhibition; 360,000 compounds, 1.7% hits; inhibition, % at 20 µM; HeLa PEG-Prom luciferase reporter, luminescence, overnight;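 active = inhibition of at least 50% at 20 µM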
Shn3 3UTR inh: reduces Shn3 3'UTR luciferase signal in osteoblasts. inhibition, % at 12.5 µM. 360,000 compounds, 0.52% hits. Clone20 osteoblast Shn3 3'UTR firefly luciferase, 24 h;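 active = mean inhibition of at least 75% with every replicate also reaching 75%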;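 also: 0% = median of neutral control wells and 100% = pilot-screen positive control compound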
Active calls of the source: *; ? = inconclusive; . = no result given. Only some compounds are listed: those with a hit (about 2.9% of all), similar ones and a draw of the others.

SMILES	KKLEB tox	TRPM1 prom inh	CF NFkB inh	LMP1 NFkB inh	Peg3 prom inh	Shn3 3UTR inh
COCCN1Cc2cccc(C(=O)Nc3ccc4c(c3)OCCO4)c2C1=O	4	-2	-51	14	-4	87*
CC(=O)c1ccc(Nc2cc(C)nc3c(C)cc(C)cc23)cc1	-15	54	-10	-20	103*	3
COc1cc(C(=O)Nc2ccc(-c3nc4cc(C)ccc4o3)c(O)c2)cc(OC)c1OC	-17	-5	20	12	70*	34
COc1cc(OC)c(/C=C2\SC(=O)N(CC(=O)Nc3ccccc3F)C2=O)c(OC)c1	-16	7	24	44*	47	5
CC(=O)C1CCC2C3CCC4=CC(=O)C=CC4(C)C3CCC12C (stereo not drawn)	8	5	-50	14	26	35
O=C(NC(c1ccc(Cl)cc1)c1cnccn1)C1CCN(Cc2cccc(C(F)(F)F)c2)CC1 (stereo not drawn)	-8	.	13	.	1	7
Cc1ccc(S(=O)(=O)c2ccc([N+](=O)[O-])o2)cc1	-89*	96*	78*	?	105*	95*
COC(=O)[C@@]1(Cc2ccc(OC)cc2)[C@H]2c3cc(C(=O)N4CCCC4)n(CCn4cc([N+](=O)[O-])nc4C)c3C[C@H]2CN1C(=O)c1ccccc1	-21	.	21	-2	-3	27
COC(=O)C(C#N)C(=C1C(=O)CC(C)(C)CC1=O)c1ccc(O)cc1 (stereo not drawn)	-50*	-7	-6	3	4	-9
COCCNC(=O)CN(C(=O)CCC(=O)Nc1ccccn1)c1ccc(F)c(Cl)c1	1	-1	-3	87*	5	-8
CC(=O)n1cc(C(C[N+](=O)[O-])SCCN)c2ccccc21 (stereo not drawn)	0	86*	29	22	47	43
C[C@@H](NC(=O)c1ncn2c1c(=O)[nH]c1ccc(Br)cc12)c1ccccc1	8	.	-11	-7	79*	66
CC(C)(C)CNC(=O)C1(C)CCN1C(=O)c1ccccc1CCc1ccccc1 (stereo not drawn)	-13	.	21	.	13	9
CCCCNC(=S)N(C)/N=C/c1ccc(OCC(=O)Nc2c(C)cc(C)cc2C)c(OC)c1	-1	6	-25	10	19	27
Cc1cc(C)n(-c2cc(-n3nc(C)cc3C)ncn2)n1	2	-6	-7	-7	-9	96*
CCN(CC)c1ccc(/C=C/c2ccc3ccc(OC)cc3[n+]2CC)cc1	-8	81*	2	35	47	87*
CCN(CC)CCNC(CC(=O)Nc1ccc(Cl)cc1Cl)C(=O)O (stereo not drawn)	2	-5	-3	-1	-2	-7
Cc1ccc(NC(=O)CCc2c(C)nn(-c3ccc(N4CCCCC4)nn3)c2C)cc1	1	-31	-10	-18	77*	-26
C[C@@H]1CN([C@H](C)CO)C(=O)CCCn2nncc2CO[C@H]1CN(C)Cc1cccc(C(=O)O)c1	18	.	-20	-3	-11	-4
O=C(/C=C/c1ccco1)NC(=S)Nc1nc(-c2ccc3ccccc3c2)cs1	-64*	-3	47	0	-26	-5
O=C(C[C@H]1C/C=C\C[C@H](NC(=O)OCC2c3ccccc3-c3ccccc32)C(=O)OC[C@H](Cc2ccccc2)NC1=O)N[C@H](CO)Cc1ccccc1	-17	2	16	-1	75*	20
CCCNC(=O)C1(C)CCCN(Cc2ccccc2N(C)C)C1 (stereo not drawn)	6	.	-3	.	-10	12
C[C@H](O)C#Cc1ccc2c(c1)O[C@@H](CN(C)Cc1ccc(-c3ccccc3)cc1)[C@H](C)CN([C@@H](C)CO)S2(=O)=O	-17	.	36	-118	37	83
N=C1CCCC1C(=S)SCCC(N)=O (stereo not drawn)	12	.	-24	3	-1	2
COc1ccccc1OCC(=O)NCC1CCCN(C(=O)c2cccc(C)c2)C1 (stereo not drawn)	-12	.	25	-8	-9	1
SMILES	KKLEB tox	TRPM1 prom inh	CF NFkB inh	LMP1 NFkB inh	Peg3 prom inh	Shn3 3UTR inh
CN(Cc1ccccn1)C(=O)c1cc(COc2ccc(F)c(F)c2)on1	7	.	1	-21	-298	-84
CC(C)(C)OC(=O)[C@H](Cc1ccccc1)NC(=O)c1nc[nH]c1C(=O)N[C@@H](CCCCN)C(=O)OC(C)(C)C	-8	18	20	6	103*	0
COc1ncnc2c1NC(=O)CS2	-3	3	12	82*	18	-21
Cc1cccc(C(O)c2cnc(C)n2Cc2ccccc2)c1 (stereo not drawn)	7	.	-32	1	3	1
CC1C(=O)N(Cc2cn(CCC3OCCO3)nn2)CCS(=O)(=O)N1Cc1ccc(-c2ccc(Cl)c(Cl)c2)cc1 (stereo not drawn)	-14	.	29	3	26	73
COc1ccc(NC(=O)Cn2nnc(-c3ccccc3NS(=O)(=O)c3ccccc3)n2)cc1	-16	17	4	-5	27	87*
CC(C)Cn1c(N)c(C(=O)CSc2ccc3c(c2)OCCO3)c(=O)n(C)c1=O	-12	40	45	39	21	86*
O=C1c2cccc3c([N+](=O)[O-])ccc(c23)C(=O)N1c1nccs1	12	?	-45	49*	94*	54
O=C(CN1CCCC1c1ccc2c(c1)OCCO2)NC(=O)Nc1ccccc1 (stereo not drawn)	-20	-7	11	-4	-29	-17
Cc1ccccc1OCC(O)CN1CCN(CCN2C(=O)c3cccc4cccc(c34)C2=O)CC1 (stereo not drawn)	-2	4	-51	0	30	24
Cc1ccccc1C1=NC(C(F)(F)F)(C(F)(F)F)c2c(n(C)c(=O)n(C)c2=O)N1	-7	4	5	-7	14	-5
COCCN(CCOC)Cc1cc(=O)oc2ccc3ccccc3c12	-12	.	0	.	9	3
O=C(CCCc1ccccc1)NCCc1ccccc1	-14	-48	10	-13	-116	-31
Cc1ccccc1C1(O)c2ccccc2-c2ccccc21	11	.	-15	0	21	0
COc1ccccc1C(=O)N1CCN(Cc2ccc3c(c2)OCO3)CC1	-9	6	15	19	-91	12
CN1CCn2cnc(C(=O)NCCCCCNC(=O)OC(C)(C)C)c2C1=O	-4	.	-2	-9	-21	4
O=S1(=O)CC(N2CCC(c3ccccc3)CC2)CN1Cc1ccccc1 (stereo not drawn)	-7	.	-9	.	-1	2
O=S(=O)(/N=C(/Nc1cccc2ccccc12)c1ccccc1)c1cccs1	-13	10	4	0	30	-13
CCC(C)C(=O)Nc1ncc2c(n1)CC(c1cccs1)CC2=O (stereo not drawn)	3	6	7	-4	-3	6
